Our source for the growth inhibition values is PubChem BioAssay (NCI).

Compounds without any hit were thinned out: in the full panel of roughly 79,000, 15% have a hit. A number with no mark means an inactive call. Calls of active or inactive are those of the source. Rule as the data show it: active = growth inhibition above about 70%; inactive = the rest.

A short description of assay [1]: NCI Yeast Anticancer Drug Screen. Data for the rad50 strain (AID 155).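 Also: 0% = growth of vehicle-only cultures of the same strain.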 The settings on record: S. cerevisiae rad50 strain growth inhibition, hits give high values. The method, boiled down: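 DNA repair mutant yeast, compound exposure, growth read-out; inhibition is taken relative to vehicle.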
The nature of assay [2]: NCI Yeast Anticancer Drug Screen. Data for the mec2-1 strain (AID 157). The settings on record: S. cerevisiae mec2-1 strain, hits give high values. An outline of the steps:
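Cells of the genetically defined mec2-1 yeast strain are incubated with test compound. Inhibition of growth is calculated against vehicle-treated controls.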

Assay [3] can be described thus: NCI Yeast Anticancer Drug Screen. Data for the sgs1 mgt1 strain (AID 161).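 Also: 0% = growth of cultures given vehicle only.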 The note with it: S. cerevisiae sgs1 mgt1 strain, hits give high values. An outline of the steps: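 Test agents were incubated with a DNA-repair-mutant yeast strain. Growth was then read and compared against vehicle-treated controls.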
Assay [4] in a line: NCI Yeast Anticancer Drug Screen. Data for the cln2 rad14 strain (AID 165).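 Also: 0% = growth equal to vehicle treated cultures.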 The note with it: S. cerevisiae cln2 rad14 strain, hits give high values. An outline of the steps: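 The screen exposed genetically defined yeast (cln2 rad14) to test compounds and scored growth inhibition relative to vehicle-treated controls.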
Assay [5] is described as follows: NCI Yeast Anticancer Drug Screen. Data for the bub3 strain (AID 167). The note with it: S. cerevisiae bub3 mutant strain, hits give high values. An outline of the steps:
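In this screen, a yeast mutant lacking normal mitotic checkpoint function is challenged with compound. Relative growth versus vehicle gives the inhibition value.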

Assay [6] in a line: NCI Yeast Anticancer Drug Screen. Data for the mlh1 rad18 strain (AID 175). The note with it: S. cerevisiae mlh1 rad18 strain growth inhibition, hits give high values. The method, boiled down: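 Compound-treated yeast growth, normalised to vehicle controls. Strain bears defined DNA repair mutations.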
Where [7] appears, read: at 5.0 µM (retest, dose inferred, filed as 0.5).
Where [8] appears, read: at 50.0 µM (retest, dose inferred, filed as 5.0).

For the compound `COc1ccc(N=Nc2ccc3oc(=O)c(C(=O)Nc4ccc(Cl)cc4)cc3c2)cc1`, the growth inhibition in assay [1] (setting [7]) was 29%; in assay [1] (setting [8]) it was 98% (active); in assay [1] (at 50.0 µM) it was 98.5% (active); in assay [2] (setting [7]), 16%; in assay [2] (setting [8]), 98% (active); in assay [2] (at 50.0 µM), 98.9% (active). Moreover, the growth inhibition in assay [3] (setting [7]) was 0%; in assay [3] (setting [8]), 98% (active); in assay [3] (at 50.0 µM), 98.3% (active); in assay [4] (setting [7]), 16%; in assay [4] (setting [8]) it was 98% (active); in assay [4] (at 50.0 µM) it was 98.3% (active). In addition, the growth inhibition was 14% in assay [5] (setting [7]); 97% (active) in assay [5] (setting [8]); 98.8% (active) in assay [5] (at 50.0 µM); 33% in assay [6] (setting [7]); 99% (active) in assay [6] (setting [8]); 98.7% (active) in assay [6] (at 50.0 µM).
As to `CC(=O)c1cccc(NC2C(N)C(NC(=O)N(C)C)(C(C)O)C(C)(O)C2(O)COC(=O)c2c(C)cccc2O)c1` (configuration not stated), the growth inhibition in assay [1] (setting [7]) was 42%; in assay [1] (setting [8]), 96% (active); in assay [1] (at 50.0 µM), 93% (active); in assay [2] (setting [7]) it was 17%; in assay [2] (setting [8]), 98% (active); in assay [2] (at 50.0 µM), 94.5% (active). The growth inhibition in assay [3] (setting [7]) was 44%; in assay [3] (setting [8]) it was 97% (active); in assay [3] (at 50.0 µM), 94.6% (active); in assay [4] (setting [7]), 21%; in assay [4] (setting [8]), 96% (active); in assay [4] (at 50.0 µM), 92% (active). In addition, the growth inhibition is 36% in assay [5] (setting [7]); 98% (active) in assay [5] (setting [8]); 93.8% (active) in assay [5] (at 50.0 µM); 47% in assay [6] (setting [7]); 97% (active) in assay [6] (setting [8]); 93.2% (active) in assay [6] (at 50.0 µM).
As for `C/C(O)=C(/C=N\C(=S)Nc1ccc(Cl)c(Cl)c1)C(=O)Nc1ccccc1C`, the growth inhibition is -11% in assay [1] (setting [7]); 40% in assay [1] (setting [8]); 67% in assay [1] (at 50.0 µM); -6% in assay [2] (setting [7]); 26% in assay [2] (setting [8]); 39.6% in assay [2] (at 50.0 µM). For the same compound, the growth inhibition was 1% in assay [3] (setting [7]); 22% in assay [3] (setting [8]); 73.5% (active) in assay [3] (at 50.0 µM); -7% in assay [4] (setting [7]); 34% in assay [4] (setting [8]); -10.2% in assay [4] (at 50.0 µM). Moreover, the growth inhibition in assay [5] (setting [7]) is -15%; in assay [5] (setting [8]) it was 13%; in assay [5] (at 50.0 µM), 51.6%; in assay [6] (setting [7]), 11%; in assay [6] (setting [8]), 22%; in assay [6] (at 50.0 µM), 57.7%.
Turning to `CN(C)CCCC1(c2ccccc2)SC(C)(C)c2ccc(Cl)cc21` (configuration not stated), the growth inhibition in assay [1] (setting [7]) was -36%; in assay [1] (setting [8]) it was 28%; in assay [1] (at 50.0 µM), 15.3%; in assay [2] (setting [7]), -4%; in assay [2] (setting [8]), 7%; in assay [2] (at 50.0 µM), 28.9%. In addition, the growth inhibition is 0% in assay [3] (setting [7]); 39% in assay [3] (setting [8]); 44.2% in assay [3] (at 50.0 µM); 0% in assay [4] (setting [7]); 0% in assay [4] (setting [8]); -9.75% in assay [4] (at 50.0 µM). For the same compound, the growth inhibition was -2% in assay [5] (setting [7]); 11% in assay [5] (setting [8]); 19.3% in assay [5] (at 50.0 µM); 11% in assay [6] (setting [7]); 56% in assay [6] (setting [8]); 66% in assay [6] (at 50.0 µM).
On to `CCN(CC)C(=S)N/N=C(/c1ccccc1)c1ccccn1`, for which the growth inhibition was 42% in assay [1] (setting [7]); 96% (active) in assay [1] (setting [8]); 70.7% (active) in assay [1] (at 50.0 µM); 92% (active) in assay [2] (setting [7]); 97% (active) in assay [2] (setting [8]); 76.9% (active) in assay [2] (at 50.0 µM). The growth inhibition in assay [3] (setting [7]) is 44%; in assay [3] (setting [8]), 97% (active); in assay [3] (at 50.0 µM), 81.8% (active); in assay [4] (setting [7]), 80% (active); in assay [4] (setting [8]), 95% (active); in assay [4] (at 50.0 µM), 81.8% (active). For the same compound, the growth inhibition was 95% (active) in assay [5] (setting [7]); 96% (active) in assay [5] (setting [8]); 85.2% (active) in assay [5] (at 50.0 µM); 96% (active) in assay [6] (setting [7]); 97% (active) in assay [6] (setting [8]); 83.1% (active) in assay [6] (at 50.0 µM).
Take `Cc1ccnc(NS(=O)(=O)c2ccc(N=Cc3c4ccccc4nc4cc(Cl)ccc34)cc2)n1`: the growth inhibition in assay [1] (setting [7]) was 58%; in assay [1] (setting [8]) it was 15%; in assay [1] (at 50.0 µM), 99.4% (active); in assay [2] (setting [7]), 32%; in assay [2] (setting [8]), 38%; in assay [2] (at 50.0 µM), 99.2% (active). Moreover, the growth inhibition was 41% in assay [3] (setting [7]); 23% in assay [3] (setting [8]); 99.4% (active) in assay [3] (at 50.0 µM); 16% in assay [4] (setting [7]); 1% in assay [4] (setting [8]); 99% (active) in assay [4] (at 50.0 µM). The growth inhibition in assay [5] (setting [7]) was 40%; in assay [5] (setting [8]) it was -2%; in assay [5] (at 50.0 µM), 58.1%; in assay [6] (setting [7]) it was 24%; in assay [6] (setting [8]) it was 11%; in assay [6] (at 50.0 µM), 99.3% (active).
Take `O=C1c2ccccc2C(=O)C2OC12` (configuration not stated): the growth inhibition was 48% in assay [1] (setting [7]); 98% (active) in assay [1] (setting [8]); 93.2% (active) in assay [1] (at 50.0 µM); 48% in assay [2] (setting [7]); 98% (active) in assay [2] (setting [8]); 95.1% (active) in assay [2] (at 50.0 µM). Moreover, the growth inhibition in assay [3] (setting [7]) was 50%; in assay [3] (setting [8]) it was 99% (active); in assay [3] (at 50.0 µM), 94.7% (active); in assay [4] (setting [7]), 72% (active); in assay [4] (setting [8]), 99% (active); in assay [4] (at 50.0 µM) it was 93.3% (active). For the same compound, the growth inhibition is 73% (active) in assay [5] (setting [7]); 100% (active) in assay [5] (setting [8]); 93.5% (active) in assay [5] (at 50.0 µM); 51% in assay [6] (setting [7]); 99% (active) in assay [6] (setting [8]); 89.9% (active) in assay [6] (at 50.0 µM).
On to `O=C1/C(=C/c2ccccc2[N+](=O)[O-])COc2ccccc21`, for which the growth inhibition is 37% in assay [1] (setting [7]); 94% (active) in assay [1] (setting [8]); -4% in assay [1] (at 50.0 µM); 28% in assay [2] (setting [7]); 96% (active) in assay [2] (setting [8]); 12.7% in assay [2] (at 50.0 µM). Further, the growth inhibition in assay [3] (setting [7]) was 21%; in assay [3] (setting [8]), 92% (active); in assay [3] (at 50.0 µM), 13.2%; in assay [4] (setting [7]), 28%; in assay [4] (setting [8]), 94% (active); in assay [4] (at 50.0 µM), 8.75%. The growth inhibition in assay [5] (setting [7]) is 34%; in assay [5] (setting [8]), 98% (active); in assay [5] (at 50.0 µM) it was 15.1%; in assay [6] (setting [7]), 23%; in assay [6] (setting [8]), 98% (active); in assay [6] (at 50.0 µM) it was 8.65%.
As to `CCCCCCCCCCC(C(=O)OCCCC)P(=O)(OCCCC)OCCCC` (configuration not stated), the growth inhibition in assay [1] (setting [7]) is 11%; in assay [1] (setting [8]) it was 95% (active); in assay [1] (at 50.0 µM) it was 36.4%; in assay [2] (setting [7]), 9%; in assay [2] (setting [8]), 95% (active); in assay [2] (at 50.0 µM), 73.2% (active). Besides, the growth inhibition was 8% in assay [3] (setting [7]); 86% (active) in assay [3] (setting [8]); 30.8% in assay [3] (at 50.0 µM); 13% in assay [4] (setting [7]); 96% (active) in assay [4] (setting [8]); 81.2% (active) in assay [4] (at 50.0 µM). For the same compound, the growth inhibition was 4% in assay [5] (setting [7]); 95% (active) in assay [5] (setting [8]); 21.1% in assay [5] (at 50.0 µM); 6% in assay [6] (setting [7]); 94% (active) in assay [6] (setting [8]); 59.3% in assay [6] (at 50.0 µM).
